Targets with a hit are over-represented here; the source holds about 7,900 in all. About 0.6% of all pairs of compound and target were hits. Unmarked numbers belong to inactive results.
Columns and labels:
Assay in all cases: log2 fold change, soluble protein after heating vs DMSO (PISA); higher = thermal stabilisation; K562 cells, 10 uM, 30 min; active = over 0.2 and 3.5 SD of the protein, either way, in both replicates (recomputed)
saracatinib = compound: CN1CCN(CCOc2cc(OC3CCOCC3)c3c(Nc4c(Cl)ccc5c4OCO5)ncnc3c2)CC1 [saracatinib]
In short: (§1)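 Soluble protein was defined as the supernatant after 21,000xg for 90 min. It came from K562 cells at 2×10^6 cells/mL given 10 μM compound for 30 min, heated in aliquots for 3 min across 48°C-58°C, pooled, and extracted in PBS with 0.5% NP-40 at 4°C, and was quantified by TMTpro 16plex LC-MS/MS with equalised channel sums. Thermal stability against control samples, from duplicates, is reported as log2 fold change.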

sotrastaurin = compound: CN1CCN(c2nc(C3=C(c4c[nH]c5ccccc45)C(=O)NC3=O)c3ccccc3n2)CC1 [sotrastaurin]
In short: as §1

alvocidib = compound: CN1CC[C@H](c2c(O)cc(O)c3c(=O)cc(-c4ccccc4Cl)oc23)[C@H](O)C1 [alvocidib]
In short: as §1

Tubastatin A = compound: CN1CCc2c(c3ccccc3n2Cc2ccc(C(=O)NO)cc2)C1 [Tubastatin A]
In short: as §1

[1] = compound: CNC(=O)C1=CC=CC=C1NC2=NC(=NC=C2Cl)NC3=C(C=C(C=C3)N4CCOCC4)OC
In short: as §1

defactinib = compound: CNC(=O)c1ccc(Nc2ncc(C(F)(F)F)c(NCc3nccnc3N(C)S(C)(=O)=O)n2)cc1 [defactinib]
In short: as §1

rucaparib = compound: CNCc1ccc(-c2[nH]c3cc(F)cc4c3c2CCNC4=O)cc1 [rucaparib]
In short: as §1

[2] = compound: CNc1nc(-c2ccc3c(N)n[nH]c3c2)cc(N2C[C@@H](C(=O)NC3CCCCC3)CC[C@H]2C)n1
In short: as §1

encorafenib = compound: COC(=O)N[C@@H](C)CNc1nccc(-c2cn(C(C)C)nc2-c2cc(Cl)cc(NS(C)(=O)=O)c2F)n1 [encorafenib]
In short: as §1

[3] = compound: COC(=O)[C@H](CCSC)NC(=O)C1=C(C=C(C=C1)NC[C@H](CS)N)C2=CC=CC=C2
In short: as §1

Sequence of UniProt O43164 (O43164 whole entry, looked up): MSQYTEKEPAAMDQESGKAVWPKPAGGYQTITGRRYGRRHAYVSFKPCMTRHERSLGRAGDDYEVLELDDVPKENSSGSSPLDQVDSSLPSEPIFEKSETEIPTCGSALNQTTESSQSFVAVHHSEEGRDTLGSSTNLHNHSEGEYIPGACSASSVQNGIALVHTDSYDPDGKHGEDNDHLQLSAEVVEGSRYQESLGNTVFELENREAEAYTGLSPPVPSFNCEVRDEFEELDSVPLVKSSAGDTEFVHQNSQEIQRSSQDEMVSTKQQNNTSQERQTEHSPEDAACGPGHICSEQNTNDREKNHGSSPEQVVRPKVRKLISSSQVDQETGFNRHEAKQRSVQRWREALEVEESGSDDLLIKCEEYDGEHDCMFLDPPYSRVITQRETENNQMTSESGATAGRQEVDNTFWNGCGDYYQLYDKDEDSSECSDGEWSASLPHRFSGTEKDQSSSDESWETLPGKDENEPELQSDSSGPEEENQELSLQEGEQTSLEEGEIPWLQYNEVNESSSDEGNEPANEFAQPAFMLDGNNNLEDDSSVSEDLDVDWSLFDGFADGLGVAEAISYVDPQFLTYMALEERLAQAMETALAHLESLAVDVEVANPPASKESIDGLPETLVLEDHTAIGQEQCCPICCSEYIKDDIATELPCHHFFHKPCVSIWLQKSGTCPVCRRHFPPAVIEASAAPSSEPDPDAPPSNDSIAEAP
Sequence of UniProt Q93096 (Q93096 whole entry, looked up): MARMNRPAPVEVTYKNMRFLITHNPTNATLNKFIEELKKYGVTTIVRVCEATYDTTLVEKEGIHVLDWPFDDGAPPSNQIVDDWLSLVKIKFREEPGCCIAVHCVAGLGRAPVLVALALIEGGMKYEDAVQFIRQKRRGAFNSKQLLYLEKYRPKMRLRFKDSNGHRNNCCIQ
Sequence of UniProt Q05209 (Q05209 whole entry, looked up): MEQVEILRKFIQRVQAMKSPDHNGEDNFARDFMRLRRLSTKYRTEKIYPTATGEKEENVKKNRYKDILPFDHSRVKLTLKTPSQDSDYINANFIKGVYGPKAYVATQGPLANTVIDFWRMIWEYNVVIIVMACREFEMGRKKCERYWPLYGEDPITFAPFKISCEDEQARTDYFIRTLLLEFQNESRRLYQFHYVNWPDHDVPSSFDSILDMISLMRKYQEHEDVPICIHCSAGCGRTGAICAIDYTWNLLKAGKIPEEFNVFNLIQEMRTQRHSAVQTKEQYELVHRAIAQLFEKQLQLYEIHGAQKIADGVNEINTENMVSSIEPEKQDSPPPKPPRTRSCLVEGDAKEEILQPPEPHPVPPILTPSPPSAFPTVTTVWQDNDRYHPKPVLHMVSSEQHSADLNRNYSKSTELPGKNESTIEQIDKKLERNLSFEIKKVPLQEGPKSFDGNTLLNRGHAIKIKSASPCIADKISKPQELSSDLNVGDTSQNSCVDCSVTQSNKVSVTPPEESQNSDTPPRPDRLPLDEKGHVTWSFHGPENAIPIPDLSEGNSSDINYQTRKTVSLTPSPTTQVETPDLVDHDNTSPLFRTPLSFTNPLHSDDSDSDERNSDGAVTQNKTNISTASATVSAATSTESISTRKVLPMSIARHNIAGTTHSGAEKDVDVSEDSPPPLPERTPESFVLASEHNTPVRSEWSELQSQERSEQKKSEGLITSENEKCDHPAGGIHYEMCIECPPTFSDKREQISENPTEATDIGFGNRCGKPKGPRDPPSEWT
Sequence of UniProt Q9H5K3 (Q9H5K3 whole entry, looked up): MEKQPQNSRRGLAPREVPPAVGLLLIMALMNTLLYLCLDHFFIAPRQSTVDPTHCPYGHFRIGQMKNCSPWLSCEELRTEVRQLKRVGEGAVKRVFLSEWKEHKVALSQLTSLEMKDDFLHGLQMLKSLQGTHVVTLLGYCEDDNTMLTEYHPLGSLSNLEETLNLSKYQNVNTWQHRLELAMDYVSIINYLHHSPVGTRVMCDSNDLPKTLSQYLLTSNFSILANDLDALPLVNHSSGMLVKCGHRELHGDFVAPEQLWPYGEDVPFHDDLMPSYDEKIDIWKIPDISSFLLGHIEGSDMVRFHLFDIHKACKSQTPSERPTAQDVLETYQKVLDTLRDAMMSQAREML
Sequence of UniProt P27986 (P27986 whole entry, looked up): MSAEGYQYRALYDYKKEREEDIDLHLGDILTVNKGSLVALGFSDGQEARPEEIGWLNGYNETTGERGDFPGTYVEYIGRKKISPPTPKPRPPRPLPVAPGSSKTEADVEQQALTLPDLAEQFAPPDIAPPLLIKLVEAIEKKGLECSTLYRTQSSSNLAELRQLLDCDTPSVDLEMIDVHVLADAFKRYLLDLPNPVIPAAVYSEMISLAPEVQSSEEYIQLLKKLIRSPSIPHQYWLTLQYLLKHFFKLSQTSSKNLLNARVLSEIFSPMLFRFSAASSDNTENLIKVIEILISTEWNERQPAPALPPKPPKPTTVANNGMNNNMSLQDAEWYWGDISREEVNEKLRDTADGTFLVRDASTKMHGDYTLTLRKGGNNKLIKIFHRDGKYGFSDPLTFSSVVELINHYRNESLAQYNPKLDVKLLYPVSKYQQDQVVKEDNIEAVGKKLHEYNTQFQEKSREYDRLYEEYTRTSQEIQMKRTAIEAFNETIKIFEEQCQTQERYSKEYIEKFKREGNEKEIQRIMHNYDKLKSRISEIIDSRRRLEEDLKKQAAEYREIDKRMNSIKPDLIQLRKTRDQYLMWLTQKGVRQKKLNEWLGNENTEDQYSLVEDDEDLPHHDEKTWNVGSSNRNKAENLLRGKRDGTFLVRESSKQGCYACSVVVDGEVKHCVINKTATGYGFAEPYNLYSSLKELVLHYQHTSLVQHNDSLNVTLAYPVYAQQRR
Sequence of UniProt Q9Y5Y5 (Q9Y5Y5 whole entry, looked up): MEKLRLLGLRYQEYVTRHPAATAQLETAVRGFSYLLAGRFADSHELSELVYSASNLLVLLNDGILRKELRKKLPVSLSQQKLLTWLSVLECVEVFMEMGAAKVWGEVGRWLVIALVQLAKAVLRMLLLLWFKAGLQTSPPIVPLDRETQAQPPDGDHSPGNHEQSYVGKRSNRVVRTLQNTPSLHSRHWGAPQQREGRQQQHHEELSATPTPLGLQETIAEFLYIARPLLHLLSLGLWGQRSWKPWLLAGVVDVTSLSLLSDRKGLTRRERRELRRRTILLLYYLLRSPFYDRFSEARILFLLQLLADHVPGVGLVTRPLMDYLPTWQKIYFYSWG
Sequence of UniProt Q96KB5 (Q96KB5 whole entry, looked up): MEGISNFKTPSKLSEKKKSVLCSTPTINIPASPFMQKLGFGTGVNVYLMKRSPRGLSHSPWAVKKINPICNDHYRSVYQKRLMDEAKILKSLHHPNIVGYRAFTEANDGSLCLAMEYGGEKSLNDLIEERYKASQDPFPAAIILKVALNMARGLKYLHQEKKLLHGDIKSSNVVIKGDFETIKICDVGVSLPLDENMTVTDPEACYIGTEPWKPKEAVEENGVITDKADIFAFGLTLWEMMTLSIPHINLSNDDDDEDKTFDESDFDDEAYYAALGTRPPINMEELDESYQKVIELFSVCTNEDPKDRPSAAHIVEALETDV
Sequence of UniProt Q86YH6 (Q86YH6 whole entry, looked up): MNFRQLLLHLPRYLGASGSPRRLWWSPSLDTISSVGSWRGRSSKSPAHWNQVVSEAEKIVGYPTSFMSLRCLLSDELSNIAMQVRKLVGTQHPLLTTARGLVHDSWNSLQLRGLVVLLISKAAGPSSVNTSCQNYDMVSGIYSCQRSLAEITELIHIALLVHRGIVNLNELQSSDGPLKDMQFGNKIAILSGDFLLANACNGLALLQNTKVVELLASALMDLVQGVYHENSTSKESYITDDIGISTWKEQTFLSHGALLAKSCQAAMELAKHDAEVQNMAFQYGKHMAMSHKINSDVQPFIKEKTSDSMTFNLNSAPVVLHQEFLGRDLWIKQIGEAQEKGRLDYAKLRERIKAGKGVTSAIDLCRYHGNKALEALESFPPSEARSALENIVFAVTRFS
Sequence of UniProt Q15004 (Q15004 whole entry, looked up): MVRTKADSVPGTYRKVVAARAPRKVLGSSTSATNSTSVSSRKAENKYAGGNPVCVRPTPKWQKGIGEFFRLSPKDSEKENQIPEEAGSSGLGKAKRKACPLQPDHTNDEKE
Sequence of UniProt O43741 (O43741 whole entry, looked up): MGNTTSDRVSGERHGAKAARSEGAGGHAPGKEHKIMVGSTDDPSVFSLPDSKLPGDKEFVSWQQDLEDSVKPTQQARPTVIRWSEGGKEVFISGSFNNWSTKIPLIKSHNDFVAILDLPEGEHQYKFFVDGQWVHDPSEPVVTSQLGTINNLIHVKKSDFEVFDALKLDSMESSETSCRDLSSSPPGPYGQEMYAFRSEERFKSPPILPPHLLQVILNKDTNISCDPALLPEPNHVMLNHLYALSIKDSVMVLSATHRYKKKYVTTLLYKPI

Target | log2 fold change (saracatinib) | log2 fold change (sotrastaurin) | log2 fold change (alvocidib) | log2 fold change (Tubastatin A) | log2 fold change [1] | log2 fold change (defactinib) | log2 fold change (rucaparib) | log2 fold change [2] | log2 fold change (encorafenib) | log2 fold change [3]
PDCD4 (UniProt Q53EL6) | -0.008 | 0.138 | -0.113 | 0 | 0.177 | -0.243 | -0.113 | 0.114 | 0.073 | -0.097
PEX16 isoform 2 (UniProt Q9Y5Y5) | 0.038 | -0.02 | -0.141 | 0.021 | -0.053 | -0.106 | 0.042 | -0.04 | 0.001 | 0.05
PRKCA (UniProt P17252) | -0.174 | -0.502 (active) | -0.017 | 0.018 | 0.026 | -0.006 | 0.039 | 0.308 | -0.038 | 0.005
PCLAF (UniProt Q15004) | 0.057 | 0.057 | 0.138 | 0.08 | -0.094 | 0.076 | -0.094 | -0.161 | -0.046 | 0.093
PRMT8 (UniProt Q9NR22) | 0.015 | -0.046 | -0.029 | -0.09 | -0.009 | -0.039 | -0.059 | 0.052 | 0.01 | -0.122
PDSS2 (UniProt Q86YH6) | 0.159 | 0.218 | -0.053 | -0.013 | -0.019 | -0.076 | 0.07 | -0.025 | -0.154 | -0.042
POGZ (UniProt Q7Z3K3) | -0.134 | -0.186 | -0.065 | -0.071 | 0.056 | -0.162 | 0.196 | 0.136 | -0.02 | -0.043
POLR2G (UniProt P62487) | 0.041 | -0.016 | 0.328 (active) | -0.045 | 0.003 | 0.154 | 0.039 | 0.042 | -0.016 | -0.03
PBK (UniProt Q96KB5) | 0.01 | -0.205 | -0.02 | 0.089 | 0.093 | -0.15 | 0.187 | 0.005 | 0.198 | -0.111
PJA2 (UniProt O43164) | -0.057 | -0.014 | 0.054 | 0.061 | -0.013 | -0.003 | 0.004 | -0.053 | -0.003 | 0.049
POMK (UniProt Q9H5K3) | -0.047 | 0.007 | -0.083 | 0.021 | 0.022 | 0.024 | 0.168 | -0.052 | 0.089 | -0.056
PPP1R14A (UniProt Q96A00) | -0.048 | -0.027 | 0.025 | 0 | -0.021 | -0.012 | -0.023 | -0.015 | -0.025 | -0.004
PRKAB2 (UniProt O43741) | -0.064 | -0.077 | -0.094 | 0.039 | -0.159 | -0.084 | -0.371 | -0.022 | 0.118 | -0.036
PIK3R1 (UniProt P27986) | 0.014 | 0.001 | -0.079 | -0.017 | -0.014 | -0.06 | 0.052 | 0.022 | 0.08 | -0.024
PTP4A1 (UniProt Q93096) | -0.058 | 0.061 | -0.34 (active) | 0.036 | 0.02 | -0.447 (active) | -0.038 | 0.04 | -0.027 | 0.029
POLR2I (UniProt P36954) | 0.134 | 0.033 | 0.371 | -0.266 | 0.009 | 0.141 | 0.162 | 0.02 | 0.015 | 0.023
PTPN12 (UniProt Q05209) | 0.085 | -0.148 | 0.007 | 0.064 | 0.063 | 0.006 | 0.047 | -0.04 | 0.076 | -0.088
